This is one part of the list. No count for the full screen is at hand.
Target: furin, P09958
Test: furin cleavage Z-score vs untreated control; higher = more cleavage, active = 3.5 or more, inactive = 1 or less, 8 variable residues between constant flanks
How it was run: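 Sequencing of released DNA, tagged with adapters by PCR, gave read counts used as abundance. That DNA was freed when purified furin cut N-terminally bead-bound 8-mer peptides fused to a cDNA oligonucleotide, in 0.01 ml reactions at 1:10 enzyme:substrate in 50 mM HEPES pH 7.5 with CaCl2 and NaCl, lasting 7.5, 15 or 30 min. The cleavage Z-score was the lowess-adjusted log count versus furin-free reactions, scaled by median absolute deviation.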

Sequence of furin, P09958 (P09958 whole entry): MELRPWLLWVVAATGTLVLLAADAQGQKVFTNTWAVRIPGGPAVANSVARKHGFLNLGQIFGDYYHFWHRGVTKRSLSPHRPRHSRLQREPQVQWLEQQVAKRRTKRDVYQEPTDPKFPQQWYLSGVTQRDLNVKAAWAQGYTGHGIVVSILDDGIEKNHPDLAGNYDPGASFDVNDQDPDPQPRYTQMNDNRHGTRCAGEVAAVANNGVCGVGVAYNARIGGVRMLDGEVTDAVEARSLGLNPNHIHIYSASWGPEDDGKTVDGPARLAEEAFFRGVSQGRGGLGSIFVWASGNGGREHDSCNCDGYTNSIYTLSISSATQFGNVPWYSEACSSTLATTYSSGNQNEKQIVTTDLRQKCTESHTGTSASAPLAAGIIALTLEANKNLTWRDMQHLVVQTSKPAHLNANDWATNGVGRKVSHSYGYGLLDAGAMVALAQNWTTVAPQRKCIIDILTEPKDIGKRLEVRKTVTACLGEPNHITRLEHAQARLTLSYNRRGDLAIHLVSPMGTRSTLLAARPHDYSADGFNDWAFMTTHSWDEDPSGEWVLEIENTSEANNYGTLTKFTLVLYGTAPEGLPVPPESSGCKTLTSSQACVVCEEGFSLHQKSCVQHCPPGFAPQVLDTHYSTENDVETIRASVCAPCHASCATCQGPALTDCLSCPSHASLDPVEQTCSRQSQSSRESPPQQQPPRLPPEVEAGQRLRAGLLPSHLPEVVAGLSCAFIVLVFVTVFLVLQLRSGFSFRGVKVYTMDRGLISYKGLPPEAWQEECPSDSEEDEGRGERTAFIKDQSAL

Row | Sequence | furin cleavage Z-score (7.5 min) | furin cleavage Z-score (15 min) | furin cleavage Z-score (30 min)
1 | CALRRRMRRRAGNASASA [FS-1368] | 3.44 | 4.48 (active) | 4.37 (active)
2 | CALEHRRMRRAGNASASA [FS-349] | 11 (active) | 10.5 (active) | 9.29 (active)
3 | CASTPCSAGLAGNASASA [HC2556] | -0.924 (inactive) | -0.11 (inactive) | -0.471 (inactive)
4 | CAWEECSQHLAGNASASA [HC1668] | 2.53 | 0.743 (inactive) | 0.0767 (inactive)
5 | CAGTPCSAHLAGNASASA [HC2476] | -0.662 (inactive) | -0.917 (inactive) | -0.0259 (inactive)
6 | CAATPCSGSWAGNASASA [HC1823] | -0.934 (inactive) | -0.493 (inactive) | -0.88 (inactive)
7 | CAEHVTSTWVAGNASASA [HC2175] | -1.96 (inactive) | 1.55 | 0.829 (inactive)
8 | CARDRRMMSQAGNASASA [FS-2653] | 0.37 (inactive) | 0.534 (inactive) | 0.367 (inactive)
9 | CARLRRAADHAGNASASA [FS-2712] | 8.97 (active) | 8.17 (active) | 7.64 (active)
10 | CARLRRRTSHAGNASASA [FS-2716] | 1.21 | 1.27 | 4.1 (active)
11 | CARLRREPGGAGNASASA [FS-2713] | -0.934 (inactive) | -0.299 (inactive) | -0.815 (inactive)
12 | CARIRRRASQAGNASASA [FS-2032] | 3.16 | 3.54 (active) | 4.94 (active)
13 | CARLRRVVGQAGNASASA [FS-1747] | 0.978 (inactive) | -0.277 (inactive) | 1.66
14 | CARLKRIISHAGNASASA [FS-2706] | 0.518 (inactive) | -1.37 (inactive) | -0.856 (inactive)
15 | CARLRRQKLSAGNASASA [FS-2576] | 0.0621 (inactive) | 0.201 (inactive) | -0.745 (inactive)
16 | CARLRRVSHQAGNASASA [FS-1861] | -2.01 (inactive) | 0.557 (inactive) | 1.98
17 | CARLRRDTQQAGNASASA [FS-2494] | 8.34 (active) | 9.45 (active) | 7.24 (active)
18 | CAMEECSQHSAGNASASA [HC1777] | 2.1 | 0.565 (inactive) | 0.168 (inactive)
19 | CAPPEELKFQAGNASASA [NG7] | -0.102 (inactive) | -1.12 (inactive) | 0.127 (inactive)
20 | CARANRIVNAAGNASASA [FS-2392] | 0.0348 (inactive) | -1.24 (inactive) | -1.84 (inactive)
21 | CATFWAKHMWAGNASASA [HC1040] | 0.313 (inactive) | -0.474 (inactive) | 0.00738 (inactive)
22 | CARLHRFDSQAGNASASA [FS-2569] | -0.521 (inactive) | 0.134 (inactive) | 0.911 (inactive)

Row | Sequence | furin cleavage Z-score (7.5 min) | furin cleavage Z-score (15 min) | furin cleavage Z-score (30 min)
23 | CARLRRILEVAGNASASA [FS-2433] | -1.97 (inactive) | -0.173 (inactive) | 0.88 (inactive)
24 | CARLRRASWVAGNASASA [FS-3197] | 1.44 | 1.96 | 4.56 (active)
25 | CARLRRRASQAGNASASA [FS-2995] | 2.66 | 4.61 (active) | 4.94 (active)
26 | CARLRRTMLVAGNASASA [FS-2996] | 0.457 (inactive) | -0.166 (inactive) | 0.463 (inactive)
27 | CASAPPGDPPAGNASASA [HC1544] | -0.56 (inactive) | -0.28 (inactive) | -0.205 (inactive)
28 | CAFVQRFRRSAGNASASA [FS-236] | 11.9 (active) | 11.2 (active) | 9.2 (active)
29 | CAAPERERRSAGNASASA [FS-215] | 8.78 (active) | 11.7 (active) | 7.74 (active)
30 | CAALGLERRSAGNASASA [FS-1444] | -0.628 (inactive) | -0.614 (inactive) | 0.553 (inactive)
31 | CAAPRRPRRPAGNASASA [FS-116] | 0.169 (inactive) | 0.142 (inactive) | 0.528 (inactive)
32 | CAAPRRFRRSAGNASASA [FS-399] | 9.1 (active) | 8.32 (active) | 8.51 (active)
33 | CAQARRFRRSAGNASASA [FS-844] | 14.3 (active) | 14.1 (active) | 9.61 (active)
34 | CADEEVVTSTAGNASASA [HC2292] | 1.62 | 0.883 (inactive) | 1.1
35 | CATTPCSGSPAGNASASA [HC1939] | 0.991 (inactive) | -1.49 (inactive) | 0.61 (inactive)
36 | CAEVSCHRPSAGNASASA [HC2357] | 0.821 (inactive) | 0.257 (inactive) | -0.805 (inactive)
37 | CAVVCCSMDYAGNASASA [HC2071] | -0.0968 (inactive) | 0.0602 (inactive) | -0.172 (inactive)
38 | CATTECSGSWAGNASASA [HC1872] | -0.691 (inactive) | -0.533 (inactive) | -0.721 (inactive)
39 | CANNHVYRRSAGNASASA [FS-834] | 2.73 | 4.48 (active) | 3.35
40 | CAMEECSNHLAGNASASA [HC1741] | -0.217 (inactive) | 1.15 | 0.956 (inactive)
41 | CAALIRKLRDAGNASASA [FS-1303] | 10.1 (active) | 10.2 (active) | 7.71 (active)
42 | CAALARSHRDAGNASASA [FS-1183] | 3.5 (active) | 2.5 | 3.98 (active)
43 | CAACARKFRDAGNASASA [FS-1] | 0.95 (inactive) | -0.474 (inactive) | -0.446 (inactive)
44 | CAALARKMIGAGNASASA [HC622] | -0.391 (inactive) | -0.298 (inactive) | -0.269 (inactive)

From the supplement of paper PMC3545927
